# From paper PMC7826789 (International Journal of Molecular Sciences, 2021)
# Test system: TAOK2
# Details: Compound Concentration (nM):1000
# 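Further: KINOMEscan scanMAX binding as percent activity remaining versus control; lower means stronger binding.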
row,SMILES,Percent Control [%]
1,COc1cc(C=NNc2ncnc3c2cnn3-c2ccccc2)ccc1O [GW513184X],100
2,CCS(=O)(=O)c1ccc(OC)c(Nc2ncc(-c3cccc(OC)c3)o2)c1 [GW580509X],100
3,Cl.O=C(Nc1ccc(Oc2ccc3[nH]c(NC(=O)c4ccco4)nc3c2)cc1)Nc1cc(C(F)(F)F)ccc1F [GW683134A],97
4,CN1CCN(C(=O)c2ccc(NC(=O)Nc3ccc(N(C)c4ccnc(Nc5ccc(CS(C)(=O)=O)cc5)n4)cc3)cc2)CC1.Cl [GW830263A],76
5,COc1cc(N2CCN(C(C)C)CC2)ccc1Nc1nc(Nc2ccc(F)cc2C(=O)NC[C@@H](O)CO)c2cc[nH]c2n1 [GSK1392956A],100
6,C[C@@H](Oc1cc(-n2cnc3ccc(OC4CCN(C)CC4)cc32)sc1C(N)=O)c1ccccc1Cl [GSK579289A],96
7,COc1ccc2cc(-c3c(-c4ccncc4)nc(-c4ccc(S(C)(=O)=O)cc4C)n3C)ccc2c1 [SB-633825],77
8,COC(=O)Nc1nc2ccc(Oc3ccc(NC(=O)Nc4cc(C(F)(F)F)ccc4F)cc3)cc2s1.Cl [GW693917A],86
9,CN(C)CCNC(=O)Nc1ccc(N(C)c2ccnc(Nc3ccc(CS(C)(=O)=O)cc3)n2)cc1.Cl [GW830900A],86
10,COc1cc(/C=N/Nc2ncnc3[nH]ncc23)ccc1O [GW578748X],80
11,COc1cc2ncn(-c3cc(O[C@H](C)c4ccccc4Cl)c(C(N)=O)s3)c2cc1OC [GSK237701A],79
12,CN(C)c1cc2c(Nc3ccc4c(cnn4Cc4ccccc4)c3)ncnc2cn1 [GW282974X],86
13,Cl.O=S1CCN(Cc2ccc(-c3ccc4ncnc(Nc5ccc(OCc6ccccc6)c(F)c5)c4c3)o2)CC1 [GW576924A],100
14,CCc1ccc(Oc2nccc(-c3c(-c4ccc(F)cc4)ncn3C3CCNCC3)n2)cc1 [SB-242719],93
15,Nc1ncnc2occ(-c3ccc(NC(=O)Nc4cc(C(F)(F)F)ccc4F)cc3)c12 [GW770249X],67
16,Cl.O=C(O[C@H]1CN[C@H](C#Cc2cc3ncnc(Nc4ccc5c(cnn5Cc5ccccc5)c4)c3s2)C1)N1CCOCC1 [GSK200398A],97
17,Cl.c1ccc(Cc2nc3ccc(Nc4ncnc5ccccc45)cc3[nH]2)cc1 [GR269666A],100
18,COc1ccc2c(-c3ccnc(Nc4cccc(OC(F)(F)F)c4)n3)cnn2n1 [GW810372X],98
19,COc1cccc(-c2c[nH]c3c(N/N=C/c4ccncc4)ncnc23)c1 [GW814408X],51
20,CCn1c(-c2nonc2N)nc2c(C#CC(C)(C)O)nc(OCCNC)cc21.Cl [GSK949675],92

row,SMILES,Percent Control [%]
1,NS(=O)(=O)c1ccc(Nc2ncc(-c3ccccc3)o2)cc1 [GW572399X],97
2,COc1ccc(COc2ccc(Cc3cnc(N)nc3N)cc2OC)cc1 [GW632580X],100
3,CC(C)COC(=O)c1ccc2c(c1)/C(=C/Nc1ccc(S(N)(=O)=O)cc1)C(=O)N2 [GW416981X],100
4,Cl.O=C(Nc1ccc(Oc2ccc3[nH]c(NC(=O)c4ccccc4)nc3c2)cc1)Nc1cc(C(F)(F)F)ccc1F [GW709042A],91
5,COc1cccc(-n2ncc3c(N/N=C/c4ccncc4)ncnc32)c1 [GW784752X],97
6,NS(=O)(=O)c1ccc(N/N=C2\C(=O)Nc3ccc(Cl)cc32)cc1 [GW280670X],100
7,O=C(Nc1n[nH]c2nc(-c3ccc(O)cc3)c(Br)cc12)C1CC1 [SB-725317],2.6
8,CC1=C(C(=O)Nc2ccc3[nH]ncc3c2)C(c2ccc3ccccc3c2)CC(=O)N1 (stereo not shown) [GSK270822A],96
9,Cc1cc(O)cc(C)c1/C=C/c1cncc(C(N)=O)c1 [GW435821X],91
10,NS(=O)(=O)c1ccc(N/N=C2\C(=O)Nc3ccc(C(=O)NCc4ccncc4)cc32)cc1 [GW300657X],99
11,C/C(Nc1ccc(S(N)(=O)=O)cc1)=C1/C(=O)Nc2ccccc21 [GW335962X],92
12,CC1=C(C(=O)Nc2ccc3[nH]ncc3c2)C(c2ccc(Cl)c(Cl)c2)CC(=O)N1 (stereo not shown) [GSK299115A],77
13,CCS(=O)(=O)c1ccc(OC)c(Nc2ncc(-c3cccc(F)c3)o2)c1 [GW621970X],100
14,COc1ccccc1-c1cc(/C=C2\C(=O)Nc3ncc(Br)cc32)cc(Br)c1O [GW442130X],100
15,NS(=O)(=O)c1ccc(N/N=C2\C(=O)Nc3ccc(C(=O)NCCc4c[nH]cn4)cc32)cc1 [GW300660X],93
16,O=C1Nc2ccc(C(=O)c3ccco3)cc2C1=Cc1cc(Cl)c(O)c(Cl)c1 [GW406108X],100
17,COc1cc(C)c(N(C)C(=O)CN(C)C)cc1Nc1nc(Nc2cccc(F)c2C(N)=O)c2cc[nH]c2n1 [GSK2219385],100
18,NS(=O)(=O)c1ccc(N/N=C2\C(=O)Nc3ccc(-c4cnco4)cc32)cc1 [GW276655],95
19,COc1ccc2[nH]c3c4[nH]c5ccc(OC)cc5c4c4c(c3c2c1)C(=O)NC4=O [GW296115X],96
20,COc1cc2ncnc(Nc3ccc4c(cnn4Cc4ccccc4)c3)c2cc1OC.Cl [GW282449A],100
